# Records with an inconclusive call do not appear. The source made the active and inactive calls. Rule for the calls: active = hit-call score of the fitted dose curve at least 0.9, where 1 is the maximum; inconclusive = response in the unintended direction; inactive = score below 0.9.
# Target: PGR (gene 5241) (UniProt P06401)
# Assay: TOX21_PR_LUC_Followup_Antagonist: Tox21 HEK293 Progesterone Receptor (PR) Antagonism Luciferase Follow-Up Assay (AID 2283938);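 note: curve fitted upward as signal gain over DMSO baseline despite antagonist label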
# Source text: TOX21_PR_LUC_Followup is a secondary assay for specificity for the TOX21_PR_BLA_Agonist assay. To differentiate true PR agonists from cytotoxic substances, this follow up assay is multiplexed with a cell viability assay.TOX21_PR_LUC_Followup_Antagonist is one of one assay component(s) measured or calculated from the TOX21_PR_LUC_Followup assay. It is designed to make measurements of luciferase induction, a form of inducible reporter, as detected with bioluminescence signals by CellTiter-Glo Luciferase-coupled ATP quantitation technologyData from the assay component TOX21_PR_LUC_Followup_Antagonist was analyzed into 1 assay endpoint. This assay endpoint, TOX21_PR_LUC_Followup_Antagonist, was analyzed in the positive analysis fitting direction relative to DMSO as the negative control and baseline of activity. Using a type of inducible reporter, gain-of-signal activity can be used to understand changes in the reporter gene as they relate to the gene NR3C3. Furthermore, this assay endpoint can be referred to as a primary readout, because the performed assay has only produced 1 assay endpoint. To generalize the intended target to other relatable targets, this assay endpoint is annotated to the nuclear receptor target family, where the subfamily is steroidal.
# Quality Control Precautions: Maintain cells below 85-90% confluence in culture medium. For assay purpose, the cells should be cultured in assay medium with 10% charcoal stripped FBS for 5 days with alternate day medium changed to fresh medium. Especially while in assay culture, the cells should not reach more than 85% confluence as they would become harder to detach if they reach over confluence.Assay Protocol: HEK293-PR-A-luc cells were dispensed at 3,000 cells/5 uL/well of culture medium into white wall/solid-bottom 1536-well plates using a Multidrop Combi (ThermoFisher Scientific, Waltham, MA) dispenser. After the assay plates were incubated at 37C and […] for 5 h, 23 nL of compounds dissolved in DMSO, positive controls or DMSO only was transferred to the assay plate by a Pintool station (Kalypsys, San Diego, CA). The plates were incubated at 37C and […] for 16 h. Then 4 uL of ONE-Glo reagent (Promega, Madison, WI) was added to each plate using a BioRAPTR Flying Reagent Dispenser (FRD) workstation (Beckman Coulter, Indianapolis, IN, USA) and luminescence was quantified on a ViewLux (PerkinElmer, Shelton, CT) plate reader after 30 min incubation at room temperature.
# Sequence of PGR (gene 5241) (P06401 whole entry, looked up): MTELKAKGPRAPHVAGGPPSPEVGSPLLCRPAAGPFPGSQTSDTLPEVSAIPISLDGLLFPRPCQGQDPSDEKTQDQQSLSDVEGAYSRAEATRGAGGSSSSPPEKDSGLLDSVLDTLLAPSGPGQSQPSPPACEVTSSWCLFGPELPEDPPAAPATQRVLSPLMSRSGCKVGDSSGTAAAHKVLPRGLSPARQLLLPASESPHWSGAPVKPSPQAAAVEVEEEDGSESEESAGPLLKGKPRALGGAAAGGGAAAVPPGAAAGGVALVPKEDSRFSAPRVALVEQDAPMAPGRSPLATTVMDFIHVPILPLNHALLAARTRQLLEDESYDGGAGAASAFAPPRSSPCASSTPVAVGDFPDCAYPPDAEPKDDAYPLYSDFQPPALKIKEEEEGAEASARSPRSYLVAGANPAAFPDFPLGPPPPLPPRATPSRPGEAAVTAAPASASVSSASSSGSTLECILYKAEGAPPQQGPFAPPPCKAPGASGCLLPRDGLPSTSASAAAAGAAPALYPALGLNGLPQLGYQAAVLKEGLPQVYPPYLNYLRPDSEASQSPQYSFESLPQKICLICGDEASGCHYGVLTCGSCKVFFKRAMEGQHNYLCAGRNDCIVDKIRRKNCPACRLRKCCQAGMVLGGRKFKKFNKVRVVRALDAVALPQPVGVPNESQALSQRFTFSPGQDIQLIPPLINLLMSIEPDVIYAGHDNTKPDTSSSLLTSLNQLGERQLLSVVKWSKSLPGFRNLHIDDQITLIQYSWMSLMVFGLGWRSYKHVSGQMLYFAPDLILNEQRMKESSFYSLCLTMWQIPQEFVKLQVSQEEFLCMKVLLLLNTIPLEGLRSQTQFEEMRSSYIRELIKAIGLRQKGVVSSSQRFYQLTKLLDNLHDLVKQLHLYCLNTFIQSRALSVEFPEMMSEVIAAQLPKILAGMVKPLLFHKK
Compound,outcome,AC50
CC(=O)OCC(=O)[C@H]1CC[C@H]2[C@@H]3CCC4=CC(=O)CC[C@]4(C)[C@H]3CC[C@]12C,inactive,
CC(=O)O[C@H]1CC[C@@]2(C)C(=CC[C@@H]3[C@@H]2CC[C@]2(C)C(C(C)=O)=CC[C@@H]32)C1,,9.14 µM (active)
C/C=C1\C(=O)C[C@H]2[C@@H]3CCC4=CC(=O)CC[C@]4(C)[C@H]3CC[C@]12C,inactive,
CCC(=O)Oc1ccc2c(c1)CC[C@@H]1[C@@H]2CC[C@@]2(C)[C@H]1C[C@@H](OC(=O)CC)[C@@H]2OC(=O)CC,inactive,
CCC(=O)O[C@]1(C(=O)COC)[C@@H](C)C[C@H]2[C@@H]3CCC4=CC(=O)C=C[C@]4(C)C3(F)[C@@H](O)C[C@@]21C (stereo not given in full),inactive,
C/C=C1/C(=O)C[C@H]2[C@@H]3CCC4=CC(=O)CC[C@]4(C)[C@H]3CC[C@]12C,inactive,
CCCC(=O)O[C@]1(C(=O)CO)CC[C@H]2[C@@H]3CCC4=CC(=O)CC[C@]4(C)[C@H]3[C@@H](O)C[C@@]21C,inactive,
CC1(C)OC(=O)Nc2ccc(Br)cc21,inactive,
CC(=O)O[C@@H]1CC2C3CCc4cc(OC(=O)c5ccccc5)ccc4C3CCC2(C)[C@H]1OC(C)=O (stereo not given in full),,1.05 µM (active)
COC(=O)[C@@H]1CC2=CC(=O)CC[C@]2(C)[C@@]23O[C@@H]2C[C@@]2(C)[C@@H](CC[C@@]24CCC(=O)O4)[C@H]13,inactive,
C[C@@H]1CC(=O)NN=C1c1ccc(NN=C(C#N)C#N)cc1,,3.22 µM (active)
CCOC(=O)C1=C(C)NC(C)=C(C(=O)OC)C1c1cccc(Cl)c1Cl (stereo not given),,13.4 µM (active)
C/C=C(/C(=C/C)c1ccc(OC(C)=O)cc1)c1ccc(OC(C)=O)cc1,,14.7 µM (active)
CC(=O)OCC(=O)[C@@]1(O)CC[C@H]2[C@@H]3CCC4=CC(=O)CC[C@]4(C)[C@H]3C(=O)C[C@@]21C,inactive,
CCCC(=O)OCOC(=O)C1=C(C)NC(C)=C(C(=O)OC)C1c1cccc(Cl)c1Cl (stereo not given),inactive,
CC(=O)OCC(=O)[C@@]1(O)[C@H](C)C[C@H]2[C@@H]3CCC4=CC(=O)C=C[C@]4(C)[C@@]3(F)[C@@H](O)C[C@@]21C,inactive,
CC(C)(C)C(O)/C=C/c1ccc2c(c1)OCO2 (stereo not given),inactive,
Clc1ccc2c(c1)Nc1ccccc1S2,,28.9 µM (active)
Cl/C(=C\n1cncn1)c1ccc(Cl)cc1Cl,inactive,
CN1CC[C@H](c2c(O)cc(O)c3c(=O)cc(-c4ccccc4Cl)oc23)[C@H](O)C1,,0.565 µM (active)
CCN(CC)CC(=O)OCC(=O)[C@@]1(O)CC[C@H]2[C@@H]3CCC4=CC(=O)CC[C@]4(C)[C@H]3[C@@H](O)C[C@@]21C,inactive,
C[C@]12CCC(=O)C=C1CC[C@H]1[C@@H]3CC[C@](O)(C(=O)CO)[C@@]3(C)C[C@H](O)[C@@]12F,inactive,
CN1CCN(C2=Nc3cc(F)ccc3Cc3ccccc32)CC1,inactive,
CCCOc1ccc2c(c1)CC[C@@H]1[C@@H]2CC[C@]2(C)C(OC)CC[C@@H]12 (stereo not given in full),inactive,
COC(=O)C1=C(C)NC(C)=C(C(=O)OC(C)C)C1c1cccc2nonc12 (stereo not given),,18.1 µM (active)

# — PubChem BioAssay (EPA / NIEHS)
